# Assay results as given in paper PMC5540273 (PLoS ONE, 2017).
# Tests used:
# Details in all cases: concentration: 1 μM, replicates: in singlicate; n = 1
# [1] = tested on: T1, LKB1
# T1 construct: gene STK11
# [2] = tested on: T2, LOK
# T2 construct: gene STK10
# [3] = tested on: LRRK2
# [4] = tested on: LTK
# [5] = tested on: LYN
# [6] = tested on: T3, LZK
# T3 construct: gene MAP3K13
# [7] = tested on: MAK
# [8] = tested on: MAP3K15
# [9] = tested on: MAP3K1
# [10] = tested on: MAP3K2
# [11] = tested on: MAP3K3
# [12] = tested on: MAP3K4
# [13] = tested on: MAP4K2
# [14] = tested on: MAP4K3
# [15] = tested on: MAP4K4
# [16] = tested on: MAP4K5
# [17] = tested on: MAPKAPK2
# [18] = tested on: MAPKAPK5
# [19] = tested on: MARK1
# [20] = tested on: MARK2
# 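Also: KINOMEscan kinase panel screen.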
smiles,measurement,setting,value
Cl.c1ccc(Cn2ncc3cc(Nc4ncnc5ccccc45)ccc32)cc1 [GW273749],%Inh,[1],0%
same,%Inh,[2],0%
same,%Inh,[3],0%
same,%Inh,[4],0%
same,%Inh,[5],0%
same,%Inh,[6],0%
same,%Inh,[7],33%
same,%Inh,[8],0%
same,%Inh,[9],7%
same,%Inh,[10],0%
same,%Inh,[11],0%
same,%Inh,[12],0%
same,%Inh,[13],0%
same,%Inh,[14],0%
same,%Inh,[15],0%
same,%Inh,[16],0%
same,%Inh,[17],13%
same,%Inh,[18],0%
same,%Inh,[19],0%
same,%Inh,[20],0%
Cl.Cn1ccc(-c2cccc(Nc3ccnc4cc(-c5nccs5)ccc34)c2)n1 [GW525701],%Inh,[1],0%
same,%Inh,[2],72%
same,%Inh,[3],0%
same,%Inh,[4],0%
same,%Inh,[5],0%
same,%Inh,[6],48%
same,%Inh,[7],0%
same,%Inh,[8],0%
same,%Inh,[9],10%
same,%Inh,[10],0%
same,%Inh,[11],0%
same,%Inh,[12],10%
same,%Inh,[13],14%
same,%Inh,[14],0%
same,%Inh,[15],20%
same,%Inh,[16],0%
same,%Inh,[17],21%
same,%Inh,[18],0%
same,%Inh,[19],28%
same,%Inh,[20],100%
CC(C)(C)c1ccc(-n2cnc3c(N)ncnc32)cc1 [SKF-97263],%Inh,[1],0%
same,%Inh,[2],2%
same,%Inh,[3],22%
same,%Inh,[4],6%
same,%Inh,[5],5%
same,%Inh,[6],0%
same,%Inh,[7],8%
same,%Inh,[8],16%
same,%Inh,[9],8%
same,%Inh,[10],1%
same,%Inh,[11],0%
same,%Inh,[12],10%
same,%Inh,[13],11%
same,%Inh,[14],5%
same,%Inh,[15],6%
same,%Inh,[16],6%
same,%Inh,[17],23%
same,%Inh,[18],8%
same,%Inh,[19],0%
same,%Inh,[20],0%
Fc1cccc(COc2ccc(Nc3ncnc4nn5ccccc5c34)cc2Cl)c1 [GW689066],%Inh,[1],14%
same,%Inh,[2],0%
same,%Inh,[3],31%
same,%Inh,[4],0%
same,%Inh,[5],0%
same,%Inh,[6],16%
same,%Inh,[7],0%
same,%Inh,[8],0%
same,%Inh,[9],0%
same,%Inh,[10],8%
same,%Inh,[11],0%
same,%Inh,[12],0%
same,%Inh,[13],0%
same,%Inh,[14],0%
same,%Inh,[15],0%
same,%Inh,[16],0%
same,%Inh,[17],4%
same,%Inh,[18],0%
same,%Inh,[19],0%
same,%Inh,[20],0%
Nc1nc(-c2cccnc2)c(-c2ccnc3ccccc23)s1 [GW684083],%Inh,[1],15%
same,%Inh,[2],0%
same,%Inh,[3],0%
same,%Inh,[4],0%
same,%Inh,[5],72%
same,%Inh,[6],14%
same,%Inh,[7],10%
same,%Inh,[8],0%
same,%Inh,[9],6%
same,%Inh,[10],0%
same,%Inh,[11],0%
same,%Inh,[12],0%
same,%Inh,[13],0%
same,%Inh,[14],0%
same,%Inh,[15],16%
same,%Inh,[16],0%
same,%Inh,[17],14%
same,%Inh,[18],0%
same,%Inh,[19],0%
same,%Inh,[20],0%
FC(F)(F)c1cc(Nc2nccc(-c3c(-c4ccc(Cl)cc4)nn4ncccc34)n2)ccc1Cl [GW829351],%Inh,[1],0%
same,%Inh,[2],6%
same,%Inh,[3],0%
same,%Inh,[4],0%
same,%Inh,[5],0%
same,%Inh,[6],0%
same,%Inh,[7],0%
same,%Inh,[8],0%
same,%Inh,[9],0%
same,%Inh,[10],0%
same,%Inh,[11],0%
same,%Inh,[12],0%
same,%Inh,[13],0%
same,%Inh,[14],0%
same,%Inh,[15],0%
same,%Inh,[16],0%
same,%Inh,[17],0%
same,%Inh,[18],0%
same,%Inh,[19],0%
same,%Inh,[20],0%
OCCOCCn1ccc2ncnc(Nc3ccc(Oc4cccc(Cl)c4)c(Cl)c3)c21,%Inh,[1],24%
same,%Inh,[2],74%
same,%Inh,[3],0%
same,%Inh,[4],0%
same,%Inh,[5],19%
same,%Inh,[6],0%
same,%Inh,[7],0%
same,%Inh,[8],0%
same,%Inh,[9],0%
same,%Inh,[10],0%
same,%Inh,[11],0%
same,%Inh,[12],0%
same,%Inh,[13],0%
same,%Inh,[14],0%
same,%Inh,[15],0%
same,%Inh,[16],0%
same,%Inh,[17],0%
same,%Inh,[18],0%
same,%Inh,[19],25%
same,%Inh,[20],0%
CN1CCC(n2cnc(-c3ccc(F)cc3)c2-c2ccnc(NC3CCNCC3)n2)CC1 [SB-229482],%Inh,[1],27%
same,%Inh,[2],0%
same,%Inh,[3],0%
same,%Inh,[4],0%
same,%Inh,[5],15%
same,%Inh,[6],0%
same,%Inh,[7],29%
same,%Inh,[8],0%
same,%Inh,[9],4%
same,%Inh,[10],0%
same,%Inh,[11],0%
same,%Inh,[12],1%
same,%Inh,[13],12%
same,%Inh,[14],0%
same,%Inh,[15],0%
same,%Inh,[16],0%
same,%Inh,[17],8%
same,%Inh,[18],6%
same,%Inh,[19],8%
same,%Inh,[20],13%
CN1c2ccc(-c3ccc(C(=O)NCCO)cc3)cc2-c2[nH]ncc2S1(=O)=O,%Inh,[1],21%
same,%Inh,[2],31%
same,%Inh,[3],73%
same,%Inh,[4],9%
same,%Inh,[5],22%
same,%Inh,[6],0%
same,%Inh,[7],0%
same,%Inh,[8],11%
same,%Inh,[9],9%
same,%Inh,[10],36%
same,%Inh,[11],40%
same,%Inh,[12],0%
same,%Inh,[13],26%
same,%Inh,[14],11%
same,%Inh,[15],27%
same,%Inh,[16],25%
same,%Inh,[17],0%
same,%Inh,[18],0%
same,%Inh,[19],38%
same,%Inh,[20],24%
COc1ccc(Nc2nccc(N3CCC(NC(=O)Nc4ccc5c(c4)OCO5)C3)n2)cc1 (stereo not drawn) [GSK1379745],%Inh,[1],4%
same,%Inh,[2],0%
same,%Inh,[3],1%
same,%Inh,[4],18%
same,%Inh,[5],1%
same,%Inh,[6],39%
same,%Inh,[7],20%
same,%Inh,[8],3%
same,%Inh,[9],12%
same,%Inh,[10],14%
same,%Inh,[11],0%
same,%Inh,[12],15%
same,%Inh,[13],0%
same,%Inh,[14],5%
same,%Inh,[15],5%
same,%Inh,[16],4%
same,%Inh,[17],17%
same,%Inh,[18],0%
same,%Inh,[19],0%
same,%Inh,[20],0%
COc1ccc(NC(=O)c2ccc(-c3cc(-c4nnc(C)o4)ccc3C)cc2)cc1 [GW595885],%Inh,[1],0%
same,%Inh,[2],0%
same,%Inh,[3],42%
same,%Inh,[4],0%
same,%Inh,[5],32%
same,%Inh,[6],12%
same,%Inh,[7],47%
same,%Inh,[8],0%
same,%Inh,[9],2%
same,%Inh,[10],1%
same,%Inh,[11],0%
same,%Inh,[12],20%
same,%Inh,[13],0%
same,%Inh,[14],0%
same,%Inh,[15],4%
same,%Inh,[16],0%
same,%Inh,[17],25%
same,%Inh,[18],0%
same,%Inh,[19],0%
same,%Inh,[20],0%
NC(=O)c1sc(-n2cnc3ccccc32)cc1OCc1ccccc1F [GSK1024306],%Inh,[1],0%
same,%Inh,[2],63%
same,%Inh,[3],29%
same,%Inh,[4],5%
same,%Inh,[5],0%
same,%Inh,[6],27%
same,%Inh,[7],13%
same,%Inh,[8],0%
same,%Inh,[9],59%
same,%Inh,[10],0%
same,%Inh,[11],0%
same,%Inh,[12],23%
same,%Inh,[13],0%
same,%Inh,[14],0%
same,%Inh,[15],8%
same,%Inh,[16],21%
same,%Inh,[17],0%
same,%Inh,[18],0%
same,%Inh,[19],0%
same,%Inh,[20],0%
Clc1cc(Nc2ncnc3cc[nH]c23)ccc1OCc1ccccn1,%Inh,[1],10%
same,%Inh,[2],30%
same,%Inh,[3],0%
same,%Inh,[4],14%
same,%Inh,[5],15%
same,%Inh,[6],0%
same,%Inh,[7],42%
same,%Inh,[8],46%
same,%Inh,[9],7%
same,%Inh,[10],2%
same,%Inh,[11],27%
same,%Inh,[12],10%
same,%Inh,[13],0%
same,%Inh,[14],0%
same,%Inh,[15],4%
same,%Inh,[16],6%
same,%Inh,[17],5%
same,%Inh,[18],0%
same,%Inh,[19],13%
same,%Inh,[20],0%
Cl.O=S(=O)(c1cccc(F)c1)c1ccc(Nc2ncnc3cc(Br)sc23)cc1Cl [GSK306886],%Inh,[1],10%
same,%Inh,[2],6%
same,%Inh,[3],0%
same,%Inh,[4],0%
same,%Inh,[5],0%
same,%Inh,[6],0%
same,%Inh,[7],10%
same,%Inh,[8],0%
same,%Inh,[9],24%
same,%Inh,[10],7%
same,%Inh,[11],0%
same,%Inh,[12],9%
same,%Inh,[13],0%
same,%Inh,[14],0%
same,%Inh,[15],0%
same,%Inh,[16],0%
same,%Inh,[17],0%
same,%Inh,[18],0%
same,%Inh,[19],0%
same,%Inh,[20],0%
Fc1cccc(COc2ccc(Nc3ncnc4cc[nH]c34)cc2Cl)c1,%Inh,[1],0%
same,%Inh,[2],29%
same,%Inh,[3],9%
same,%Inh,[4],18%
same,%Inh,[5],0%
same,%Inh,[6],20%
same,%Inh,[7],9%
same,%Inh,[8],50%
same,%Inh,[9],21%
same,%Inh,[10],11%
same,%Inh,[11],0%
same,%Inh,[12],4%
same,%Inh,[13],0%
same,%Inh,[14],0%
same,%Inh,[15],21%
same,%Inh,[16],7%
same,%Inh,[17],4%
same,%Inh,[18],26%
same,%Inh,[19],0%
same,%Inh,[20],36%
